Laboratory results as given in the supplement of paper PMC9135407.
Values joined by “and” are separate entries in the source; they are usually repeats but may differ in a detail not shown here. Equal values may be shown once. Where a name gives a salt, the structure may show the parent alone. Among all 5,800 compounds or so, about 620 (11%) showed activity. What follows is part of a selection rich in actives, with near analogues and random picks from the rest. Values without a mark were called inactive.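 The calls were made as follows: active = score above a cut-off or among the top three wells of a plate; in these data no inactive exceeds 0.85.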

Tested on: primary human hepatic stellate cells (donor 1)
Experiment: scaled lipid accumulation score (0 = DMSO-like, 1 = nortriptyline-like); higher = stronger HSC inactivation (lipid re-accumulation), active = hit call of the paper
Details: 48 h
Protocol: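 Primary lipid accumulation screen in primary human hepatic stellate cell myofibroblasts (donor 1, passage 8) in 384-well plates. 100 nL of library compound was pin-transferred into 30 µL medium in duplicate, and cells were treated for 48 h. The 'Scaled' score combines distance from plate baseline, toxicity and reproducibility penalties, and is normalised to nortriptyline (positive) and DMSO (negative) controls on each plate. A hit is defined as scaled >0.85 or among the top 3 wells per plate.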

[1] = library stock concentration: 10 mM
[2] = library stock concentration: 1 mM
[3] = library stock concentration: 3.33 mM
[4] = library stock concentration: 6.4 mM
[5] = library stock concentration: 80 uM
[6] = library stock concentration: 400 uM
[7] = library stock concentration: 2 mM

For Cn1ccc2cc3c(cc21)CCN3C(=O)Nc1cccnc1, the “scaled lipid accumulation score” value [1] was ≤ 0 and ≤ -0.006.
With Cc1cc2c(cc1Cl)N(C(=O)Nc1ccnc3ccccc13)CC2 the “scaled lipid accumulation score” value [1] was 1.08 (active).
In the case of Cc1cc2c(cc1Cl)N(C(=O)Nc1ccc(Oc3cccnc3C)nc1)CC2, the “scaled lipid accumulation score” value [1] is reported as 0.832.
In the case of CC(=Nc1ccccc1N)c1c(C)cc(=O)n(O)c1O, the “scaled lipid accumulation score” value [1] is reported as at most 0.
In the case of CCCCCCCCCCCCCCCCOC[C@H](COP(=O)([O-])OCC[N+](C)(C)C)OC(=O)CCC [Butanoyl PAF], the “scaled lipid accumulation score” value [2] is reported as at most 0.
CO[C@H]1C[C@@H]2CC[C@@H](C)[C@@](O)(O2)C(=O)C(=O)N2CCCC[C@H]2C(=O)O[C@H]([C@H](C)C[C@@H]2CC[C@H](n3cnnn3)[C@H](OC)C2)CC(=O)[C@H](C)/C=C(\C)[C@@H](O)[C@@H](OC)C(=O)[C@H](C)C[C@H](C)/C=C/C=C/C=C/1C [Zotarolimus(ABT-578)] was tested, and the “scaled lipid accumulation score” value [3] was 0.109 and the “scaled lipid accumulation score” value [1] was at most 0.
With OC[C@H]1NC[C@@H](O)[C@@H](O)[C@@H]1O [1-Deoxymannojirimycin hydrochloride] the “scaled lipid accumulation score” value [1] was at most -0.006 and the “scaled lipid accumulation score” value (library stock concentration: 25.1 mM) was at most -0.012.
With CCCCC(C)(C)[C@H](O)/C=C/[C@H]1C=CC(=O)[C@@H]1C/C=C\CCCC(=O)O [16,16-dimethyl Prostaglandin A2] the “scaled lipid accumulation score” value [2] was at most 0.
With C#C[C@]1(O)CC[C@H]2[C@@H]3CCC4=CC(=O)CC[C@@H]4[C@H]3CC[C@@]21CC the “scaled lipid accumulation score” value [1] was 0.195.
In the case of C#C[C@]1(O)CC[C@H]2[C@@H]3CCC4=CC(=O)CC[C@@H]4[C@H]3CC[C@@]21CC [Levonorgestrel], the “scaled lipid accumulation score” value [2] is reported as at most 0, the “scaled lipid accumulation score” value [3] is reported as at most 0 and the “scaled lipid accumulation score” value [4] is reported as 0.107. For the same compound, the “scaled lipid accumulation score” value [1] was 0.727.
C#C[C@]1(O)CCC2C3CCC4=CC(=O)CC[C@@H]4C3CC[C@@]21CC (stereo not given in full) [Norgestrel] was tested, and the “scaled lipid accumulation score” value [4] was 1.05 (active).
In the case of C#C[C@]1(O)CC[C@H]2[C@@H]3CCC4=CC(=O)CC[C@@H]4[C@H]3CC[C@@]21CC [Norgestrel-(-)-D], the “scaled lipid accumulation score” value is reported as at most 0.
C#CC1(O)CC[C@H]2[C@@H]3CCC4=CC(=O)CC[C@@H]4[C@H]3CC[C@@]21CC (stereo not given in full) [Norgestrel] was tested, and the “scaled lipid accumulation score” value [2] was 0.037 and the “scaled lipid accumulation score” value [1] was 0.03.
Nc1nc2c(nc(O)n2[C@@H]2O[C@H](CO)[C@@H](O)[C@H]2O)c(=O)[nH]1 [8-hydroxy Guanosine] was tested, and the “scaled lipid accumulation score” value [2] was at most 0.
With CCCCC[C@H](O)/C=C/[C@@H]1[C@H]2C/C(=C\CCCC(=O)O)C[C@H]2C[C@H]1O [5-cis Carbaprostacyclin] the “scaled lipid accumulation score” value [2] was at most 0.
In the case of O=C1OC[C@H](Cc2cccc(O)c2)[C@H]1Cc1cccc(O)c1, the “scaled lipid accumulation score” value [2] is reported as at most 0.
With O=C(Nc1cccc(Nc2nccc(Nc3cccc(C(F)(F)F)c3)n2)c1)C1CC1 [Aurora Kinase Inhibitor III] the “scaled lipid accumulation score” value [3] was 0.0325.
CCN(CC)CCCCNc1ncc2cc(-c3cc(OC)cc(OC)c3)c(NC(=O)NC(C)(C)C)nc2n1 [listing 1 of 3 here] was tested, and the “scaled lipid accumulation score” value [3] was 1.34 (active) and the “scaled lipid accumulation score” value [1] was 1.01 (active).
In the case of CCN(CC)CCNC(=O)COc1ccc(OC)cc1 [Mefexamide], the “scaled lipid accumulation score” value (library stock concentration: 6.3 mM) is reported as 0.018 and the “scaled lipid accumulation score” value [1] is reported as at most 0.
CCN(CC)CCCCNc1ncc2cc(-c3cc(OC)cc(OC)c3)c(NC(=O)NC(C)(C)C)nc2n1 [listing 2 of 3 here] was tested, and the “scaled lipid accumulation score” value [5] was at most 0 and the “scaled lipid accumulation score” value [6] was at most 0.
CCN(CC)CCCCNc1ncc2cc(-c3cc(OC)cc(OC)c3)c(NC(=O)NC(C)(C)C)nc2n1 [listing 3 of 3 here] was tested, and the “scaled lipid accumulation score” value [7] was 1.12 (active) and the “scaled lipid accumulation score” value [1] was 1.22 (active).
CCN(CC)CCNC(=O)COc1ccc(OC)cc1 [Mefexamide hydrochloride] was tested, and the “scaled lipid accumulation score” value was at most 0.
CCN(CC)CCCCNc1ncc2c(n1)N(C)C(=O)N(c1c(Cl)c(OC)cc(OC)c1Cl)C2 was tested, and the “scaled lipid accumulation score” value [5] was at most -0.008, the “scaled lipid accumulation score” value [6] was at most -0.008 and the “scaled lipid accumulation score” value [7] was at most -0.001. For the same compound, the “scaled lipid accumulation score” value [1] was 0.416.
With COc1cc(OC)cc(-c2cc3cnc(N)nc3nc2NC(=O)NC(C)(C)C)c1 the “scaled lipid accumulation score” value [1] was at most 0.
With CCCCCCCCCCCCCC=CC(O)C(CO)NC(=O)CCCCCCCCCCCCCCCCCCCCCCC (stereo not given) [Lignoceric Ceramide] the “scaled lipid accumulation score” value [2] was at most 0.
For Nc1nc2ccc(Cl)cc2n2c(-c3ccccc3)nnc12, the “scaled lipid accumulation score” value [1] was 0.049.
In the case of CCCCC#Cc1nc(NC)c2ncn([C@@H]3O[C@H](CO)[C@@H](O)[C@H]3O)c2n1, the “scaled lipid accumulation score” value [1] is reported as ≤ 0 and ≤ -0.006.
In the case of CC(C(C)N1CC(=O)NC(=O)C1)N1CC(=O)NC(=O)C1 (stereo not given), the “scaled lipid accumulation score” value (library stock concentration: 17.7 mM) is reported as at most -0.012.
For C=N[C@@H](C(=O)N[C@@H]1C(=O)N2[C@@H]1SC(C)(C)[C@@H]2C(=O)O)c1ccccc1 [Metampicillin sodium salt], the “scaled lipid accumulation score” value was at most 0.
For CC(=O)Oc1c(C)cccc1C(=O)O, the “scaled lipid accumulation score” value [1] was at most 0.
In the case of CCCCC[C@@](C)(O)/C=C/[C@@H]1[C@@H](C/C=C\CCCC(=O)OC)[C@@H](O)C[C@H]1O [15(R)-15-methyl Prostaglandin F2.alpha. methyl ester], the “scaled lipid accumulation score” value [2] is reported as at most 0.
CN1CCc2c(c3ccccc3n2Cc2ccc(C(=O)NO)cc2)C1 [Tubastatin A] was tested, and the “scaled lipid accumulation score” value [3] was at most 0 and the “scaled lipid accumulation score” value [1] was at most 0.
In the case of CN1CCc2c(c3ccccc3n2Cc2ccc(C(=O)NO)cc2)C1 [Tubastatin A HCl], the “scaled lipid accumulation score” value [3] is reported as at most 0 and the “scaled lipid accumulation score” value [1] is reported as 0.218.
In the case of Cn1cc(CNCC2CCN(c3ncc(C(=O)NO)cn3)CC2)c2ccccc21 [listing 1 of 2 here], the “scaled lipid accumulation score” value [3] is reported as 0.478.
Cn1cc(CNCC2CCN(c3ncc(C(=O)NO)cn3)CC2)c2ccccc21 [listing 2 of 2 here] was tested, and the “scaled lipid accumulation score” value [1] was 0.985 (active).
In the case of O=C(C[S+]([O-])Cc1ccco1)NC/C=C\COc1cc(CN2CCCCC2)ccn1 (stereo not given) [Lafutidine], the “scaled lipid accumulation score” value [3] is reported as at most 0 and the “scaled lipid accumulation score” value [1] is reported as at most 0.
In the case of C=CCc1ccccc1OCC(O)CNC(C)C (stereo not given) [Alprenolol HCl], the “scaled lipid accumulation score” value (library stock concentration: 8 mM) is reported as 0.203.
With C=CCc1ccccc1OCC(O)CNC(C)C (stereo not given) [Alprenolol hydrochloride] the “scaled lipid accumulation score” value was 0.634 and the “scaled lipid accumulation score” value [1] was 0.5.
CC(COc1ccccc1Cc1ccccc1)N1CCCCC1.O=P(O)(O)O (stereo not given) was tested, and the “scaled lipid accumulation score” value [1] was 1.02 (active).
With N=C(CC(O)COc1ccccc1-c1ccccc1)N1CCCCC1 (stereo not given) the “scaled lipid accumulation score” value [1] was 0.781.
In the case of O=c1ncc(F)c[nH]1 [5-fluoro-2-pyrimidone], the “scaled lipid accumulation score” value [1] is reported as at most 0.
In the case of CC1CCN=C(N)C1 (stereo not given) [2-Imino-4-methylpiperidine (acetate)], the “scaled lipid accumulation score” value [2] is reported as 0.011.
For N#C/C(=C\c1ccc(O)c(O)c1)C(=O)NCCCCc1ccccc1, the “scaled lipid accumulation score” value [1] was at most 0.
In the case of CCCCCOc1ccccc1C(O)CC#CCCCC(=O)OC (stereo not given), the “scaled lipid accumulation score” value [2] is reported as 0.022.
For CNS(=O)(=O)CCc1ccc2[nH]cc(C3CCN(C)CC3)c2c1 [Naratriptan hydrochloride], the “scaled lipid accumulation score” value [1] was 0.019.
For Br.CN1CCC[C@@H]1Cc1c[nH]c2ccc(CCS(=O)(=O)c3ccccc3)cc12 [Eletriptan hydrobromide], the “scaled lipid accumulation score” value [1] was 0.912 (active).
CN1CCC[C@@H]1Cc1c[nH]c2ccc(CCS(=O)(=O)c3ccccc3)cc12 [Eletriptan hydrobromide] was tested, and the “scaled lipid accumulation score” value [1] was 0.624.
In the case of CNS(=O)(=O)CCc1ccc2[nH]cc(C3CCN(C)CC3)c2c1 [Naratriptan], the “scaled lipid accumulation score” value [3] is reported as at most 0 and the “scaled lipid accumulation score” value [1] is reported as at most 0.
With CN1CCC[C@@H]1Cc1c[nH]c2ccc(CCS(=O)(=O)c3ccccc3)cc12 [Eletriptan HBr] the “scaled lipid accumulation score” value [3] was 0.194 and the “scaled lipid accumulation score” value [1] was 0.202.
With COC(=O)N[C@H](C(=O)N1CCC[C@H]1c1ncc(-c2ccc(-c3ccc(-c4cnc([C@@H]5CCCN5C(=O)[C@@H](NC(=O)OC)C(C)C)[nH]4)cc3)cc2)[nH]1)C(C)C [listing 1 of 2 here] the “scaled lipid accumulation score” value [1] was 1.04 (active).
With COC(=O)N[C@H](C(=O)N1CCC[C@H]1c1ncc(-c2ccc(-c3ccc(-c4cnc([C@@H]5CCCN5C(=O)[C@@H](NC(=O)OC)C(C)C)[nH]4)cc3)cc2)[nH]1)C(C)C [listing 2 of 2 here] the “scaled lipid accumulation score” value [3] was 0.322.
CCCCC[C@H](O)/C=C/[C@@H]1C2C[C@H](CCCCC(=O)O)O[C@@H]2C[C@H]1O (stereo partly drawn) [6.beta.-Prostaglandin I1] was tested, and the “scaled lipid accumulation score” value [2] was 0.004.
For CC(N)(Cc1ccc(O)c(O)c1)C(=O)O (stereo not given), the “scaled lipid accumulation score” value [1] was at most 0.
In the case of CC(C)CN1CCC(CNCc2ccc(C#CC(C)(C)O)s2)CC1, the “scaled lipid accumulation score” value [1] is reported as 0.671 (active).
Cc1c(C)c2c(c(C)c1O)CCC(C)(CCCC(C)C(=O)O)O2 (stereo not given) was tested, and the “scaled lipid accumulation score” value [2] was at most 0.
C[C@H]1C[C@H]2[C@@H]3CCC4=CC(=O)C=C[C@]4(C)[C@H]3C(=O)C[C@]2(C)[C@@]1(O)C(=O)CO [Meprednisone] was tested, and the “scaled lipid accumulation score” value [3] was 0.055 and the “scaled lipid accumulation score” value [1] was at most 0.
With Cc1ccc(F)c(NC(=O)Nc2ccc(-c3cccc4[nH]nc(N)c34)cc2)c1 [Linifanib (ABT-869)] the “scaled lipid accumulation score” value [3] was at most 0 and the “scaled lipid accumulation score” value [1] was at most 0.
In the case of Cc1cc(NC(=O)Nc2ccc(N(C)C)cc2)c2cc(F)cc(F)c2n1, the “scaled lipid accumulation score” value [3] is reported as 0.007 and the “scaled lipid accumulation score” value [1] is reported as 0.001 and ≤ -0.006.
In the case of Cc1ccc(F)c(NC(=O)Nc2ccc(-c3cccc4[nH]nc(N)c34)cc2)c1 [listing 1 of 2 here], the “scaled lipid accumulation score” value [5] is reported as 0.001, the “scaled lipid accumulation score” value [6] is reported as ≤ -0.009 and ≤ -0.005 and the “scaled lipid accumulation score” value [7] is reported as 0.233 and 0.419. For the same compound, the “scaled lipid accumulation score” value [1] was 0.446.
For Cc1ccc(F)c(NC(=O)Nc2ccc(-c3cccc4[nH]nc(N)c34)cc2)c1 [listing 2 of 2 here], the “scaled lipid accumulation score” value [1] was 1.08 (active).
For CCCCCCCCCCCCC(=O)NC1CCOC1=O [N-tridecanoyl-L-Homoserine lactone], the “scaled lipid accumulation score” value [2] was at most 0.
With COc1cccc(C=NCCN=Cc2cccc(OC)c2[O-])c1[O-].[Cl-].[Mn+3] the “scaled lipid accumulation score” value [3] was at most 0 and the “scaled lipid accumulation score” value [1] was 0.234.
For Cc1ccc(/C=N/NC(=O)c2ccccc2Oc2ccccc2)o1, the “scaled lipid accumulation score” value [1] was at most -0.001.
CN(C)C(=O)n1nnnc1Cc1ccc(-c2ccccc2)cc1 was tested, and the “scaled lipid accumulation score” value [1] was 0.554.
